GLD-1 TGE inh: GLD-1-TGE RNA interaction inhibition (C. elegans) | Q17339 | purified GLD-1 + fluorescein TGE RNA, fluorescence polarization | inhibition, % at 5.96 µM | 320,000 compounds, 0.44% hits;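 active means percent inhibition above a per-plate cutoff, the plate mean of test compounds plus 3 SD, cut at about 30% in these data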;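 further: 0% = DMSO wells with GLD-1 and probe and 100% = wells lacking GLD-1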
Mcl1 Bid PPI: disrupts binding of human Mcl-1 to Bid peptide. Q07820. TR-FRET Mcl-1/Bid-Dy647 peptide binding, 1536-well. inhibition, % at 21.7 µM. 220,000 compounds, 0.97% hits. AID 1021;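 active means compounds that cut the binding signal by more than half at the single screening dose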;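 further: His-tagged Mcl-1 with europium anti-His antibody binding Bid BH3 peptide; 0% = Mcl-1 plus peptide wells and 100% = peptide-only wells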
Target sequence (Q07820 whole entry, looked up): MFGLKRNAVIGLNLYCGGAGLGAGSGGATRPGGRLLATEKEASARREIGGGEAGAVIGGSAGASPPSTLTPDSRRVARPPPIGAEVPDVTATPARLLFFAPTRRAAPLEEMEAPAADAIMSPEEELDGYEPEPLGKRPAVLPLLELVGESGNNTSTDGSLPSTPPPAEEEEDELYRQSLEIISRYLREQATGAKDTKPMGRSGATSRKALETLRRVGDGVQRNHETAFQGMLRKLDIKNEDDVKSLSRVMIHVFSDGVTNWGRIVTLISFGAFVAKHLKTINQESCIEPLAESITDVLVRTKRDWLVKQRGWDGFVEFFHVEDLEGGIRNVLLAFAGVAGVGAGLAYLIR
MCL1 BIM primary: inhibitors of human MCL1 binding to BIM-BH3 peptide. Q07820. GST-MCL1 / FITC-Bim-BH3 fluorescence polarization. inhibition, % at 10.9 µM. 320,000 compounds, 0.68% hits;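 active means inhibition above the mean inhibition of all tested compounds plus 3 SD, set per campaign, cut at about 40% in these data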;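 further: 0% = DMSO wells and 100% = unlabeled Bim-BH3 peptide control; higher means more loss of mP so more displacement of Bim peptide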
BCLXL inh: blocks human Bcl-xL binding to Bim BH3 peptide | GST-Bcl-xL / FITC-Bim BH3 peptide fluorescence polarization | Q07817 | inhibition, % at 10.9 µM | 320,000 compounds, 0.7% hits;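 active means inhibition above the mean of all tested compounds plus 3 SD, cutoff set per campaign, cut at about 30% in these data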;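 further: 0% = DMSO wells and 100% = unlabeled Bim-BH3 peptide competitor; inhibitors lower millipolarization by displacing the labeled peptide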
Target sequence (Q07817 whole entry, looked up): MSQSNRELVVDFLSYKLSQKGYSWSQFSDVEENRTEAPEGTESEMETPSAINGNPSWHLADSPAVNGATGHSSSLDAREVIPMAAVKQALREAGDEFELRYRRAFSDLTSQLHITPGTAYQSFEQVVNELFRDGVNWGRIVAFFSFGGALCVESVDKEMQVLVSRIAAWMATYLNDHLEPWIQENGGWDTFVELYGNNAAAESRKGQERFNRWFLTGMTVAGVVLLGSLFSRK
Mcl1 Noxa PPI: disrupts binding of human Mcl-1 to Noxa peptide. Q07820. TR-FRET Mcl-1/Noxa peptide binding, 2 h. inhibition, % at 21.7 µM. 220,000 compounds, 1.5% hits. AID 1022;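 active means compounds that cut the protein-peptide binding signal by more than 50% relative to plate controls in a single-dose test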;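 further: His-tagged Mcl-1 with rhodamine Noxa BH3 peptide and terbium anti-His antibody; 0% = Mcl-1 plus Noxa peptide wells and 100% = peptide-only wells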
Bim-Mcl-1: human Bim-Mcl-1 interaction inhibition; Q07820; inhibition, % at 10 µM; 190,000 compounds, 0.1% hits; Bead-based flow cytometry, Bim peptide-Mcl-1 binding; AID 1009; in the data active means inhibition above about 40%;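 further: 0% = no compound tracer wells and 100% = peptide blocker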
GLD1 RNA confirm: confirmation of C. elegans GLD-1 TGE RNA binding inhibitors. shares compounds with GLD-1 TGE inh. GLD-1/FL-TGE RNA fluorescence polarization, biochemical. inhibition, % at 5.96 µM. 550 compounds, 10% hits. AID 2459;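 active means average inhibition across triplicates above the hit cutoff set in the primary screen, cut at about 32% in these data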;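 further: 0% = GLD-1 with RNA probe and DMSO and 100% = wells lacking GLD-1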
* = called active by the depositor; nt = not tested or not shown. Only some compounds are listed: those with a hit (about 2.3% of all), similar ones and a draw of the others.

SMILES | GLD-1 TGE inh | Mcl1 Bid PPI | MCL1 BIM primary | BCLXL inh | Mcl1 Noxa PPI | Bim-Mcl-1 | GLD1 RNA confirm
CC(C)(C)NC(=O)C1CC1(c1ccccc1)c1ccccc1 (centres undefined) | -1 | nt | -1 | 2 | nt | nt | nt
CC1CN(C(=O)C2CC2)C(C)CN1C(=O)C1CC1 (centres undefined) | 34* | -11 | 3 | 2 | -3 | -5 | -5
Fc1ccc(Br)cc1C1C=C(c2ccc(Br)cc2)Nc2ncnn21 (centres undefined) | 7 | 13 | 7 | 10 | 28 | -1 | nt
N/C(=N\N=C/c1ccc(F)cc1)N/N=C\c1ccc(F)cc1 | -2 | nt | 12 | 2 | nt | nt | nt
Cc1cnc(C(=O)Nc2ccccc2-c2ccc(C)o2)cn1 | 42* | -23 | 38 | 36* | -1 | -6 | 2
CN1C[C@H](C(=O)NC2(C)OC3(O)[C@@H]4CCCN4C(=O)[C@H](Cc4ccccc4)N3C2=O)CC2c3cccc4[nH]cc(c34)C[C@H]21 (some centres undefined) | 33* | nt | 38 | 36* | nt | nt | 2
CCCn1c(N)c(N(CCOC)C(=O)Cc2ccc(S(=O)(=O)N3CCOCC3)s2)c(=O)[nH]c1=O | 38* | nt | 39 | 41* | nt | nt | 51*
O=C(N/N=C/c1ccc[nH]1)c1ccc([N+](=O)[O-])cc1 | 57* | -13 | 4 | 4 | 15 | -10 | -3
N=c1c(C(=O)NCc2ccco2)cc2c(=O)n3ccccc3nc2n1CC1CCCO1 (centres undefined) | 17 | nt | 31 | 30 | nt | nt | nt
CC(=O)c1cccc(NS(=O)(=O)c2c(C(=O)N3CCOCC3)c(C)n(C)c2C)c1 | -1 | nt | 0 | 0 | nt | nt | nt
NS(=O)(=O)c1ccc2c(c1)C1C=CCC1C(C1CC=CCC1)N2 (centres undefined) | 34* | -29 | 44* | 46* | 22 | 1 | 9
CCOc1ccc(N(CC(=O)NC2CC3CCC2C3)S(=O)(=O)c2ccccc2)cc1 (centres undefined) | 5 | nt | 3 | 3 | nt | nt | nt
COC(=O)c1ccc(CNC(=O)Cn2nnnc2CN(C)C(C)C)cc1 | 138* | nt | 6 | 4 | nt | nt | -4
O=C(Cc1ccc(-c2ccccc2)cc1)Nc1ncccc1O | 31* | nt | 29 | 25 | nt | nt | 0
CCC1CCc2sc(C(=O)NCC(c3ccc(OC)cc3)N3CCCC3)cc2C1 (centres undefined) | 49* | nt | 6 | 6 | nt | nt | -5
CC1(C)CC(=O)C2=C(C1)Nc1ccccc1NC2c1ccc(F)cc1 (centres undefined) | 35* | nt | 45* | 46* | nt | nt | 0
CCOC(=O)c1cc2c(ccn2C)n1CC(=O)N(Cc1ccccc1)c1ccccc1 | 36* | -62 | 2 | 6 | 16 | -3 | 56*
CCc1ccc(O)c(N=Cc2ccccc2O)c1 | 6 | -16 | 2 | 6 | 2 | -2 | nt
O=C(CC1N=C2c3ccccc3N=C(SCc3ccc(Cl)cc3)N2C1=O)NCc1ccco1 (centres undefined) | 39* | 3 | 30 | 24 | 21 | 1 | 16
COCC(=O)NCc1ccc2c(c1)cc(C)n2C | 36* | -9 | 33 | 30 | 2 | -2 | 14
Nc1cccc2c1C(=O)N(C(=O)c1cccc(S(=O)(=O)N3CCCCCC3)c1)C2=O | 38* | -15 | 31 | 28 | 6 | -1 | 15
Cc1cc(C)c(S(=O)(=O)NCc2cn3c(C)csc3n2)c(C)c1 | -4 | -143 | 8 | 11 | -54 | -4 | nt
Cc1cc(=O)[nH]c(-c2cccnc2)n1 | 5 | -5 | -9 | -1 | 7 | 0 | nt
COC(=O)c1c(-c2ccccc2Cl)noc1-c1cnc(N)nc1C(F)(F)F | 1 | -60 | -1 | -1 | 1 | nt | nt
COc1cccc(CNC(=O)CCCCCn2c(=S)[nH]c3ccc(N4CCOCC4)cc3c2=O)c1 | 3 | 9 | 15 | 7 | 24 | -2 | nt
SMILES | GLD-1 TGE inh | Mcl1 Bid PPI | MCL1 BIM primary | BCLXL inh | Mcl1 Noxa PPI | Bim-Mcl-1 | GLD1 RNA confirm
CCCCC1=CC2=C(c3ccco3)C(=O)C(C)(OC(=O)c3ccc(OC)cc3)C(=O)C2=CN1c1ccc(OC)cc1 (centres undefined) | 33* | -107 | 32 | 30* | 20 | nt | 4
O=C1C(=O)N(CCN2CCOCC2)C(c2ccccc2F)/C1=C(\O)c1ccc(S(=O)(=O)N2CCOCC2)cc1 (centres undefined) | 0 | nt | 2 | 4 | nt | nt | nt
CCC1(CC)NC(=O)N(CC(=O)Nc2cccc3ccccc23)C1=O | 5 | nt | nt | nt | nt | nt | nt
O=C(CN1CCCCCCC1)Nc1cc(Cl)cc(Cl)c1 | 33* | -20 | 3 | 3 | -10 | -1 | 3
N#Cc1ccc(S(=O)(=O)N2CCN(CC(=O)NCC3(N4CCOCC4)CCCCC3)CC2)cc1 | -3 | nt | -5 | -5 | nt | nt | nt
CC(C)(C)NC(=O)CN(C(=O)c1snc(C(=O)NC2CCCCC2)c1N)c1ccccc1F | -5 | nt | 6 | 10 | nt | nt | nt
Cc1ccc(-n2c(C)cc(/C=C3\SC(=O)NC3=O)c2C)cc1 | -3 | nt | -4 | 1 | nt | nt | nt
Cc1ccc(S(=O)(=O)N2CCOCC2)cc1C(=O)N1C(=O)c2cccc(N)c2C1=O | 32* | 97* | 32 | 30* | 17 | -1 | 18
COc1cc(C2Nc3cc(C)c(C)cc3NC3=C2C(=O)CC(C)(C)C3)ccc1OC(C)=O (centres undefined) | 2 | nt | 9 | 3 | nt | nt | nt
COC(=O)c1cc2c(-c3ccccc3)cc3ccccn3c-2c1C(=O)OC | 31* | -62 | 48* | 36* | -10 | 0 | 12
CCNC(=O)CC1SC(=Nc2ccc(C)c([N+](=O)[O-])c2)N(C)C1=O (centres undefined) | 31* | nt | -1 | 5 | nt | nt | 1
Nc1cccc2c1C(=O)N(Cc1cccc(Cl)c1)C2=O | 32* | 11 | 23 | 22 | 6 | -1 | 39*
CC(=O)N1CCc2cc(S(=O)(=O)CCC(=O)N(C)Cc3ccco3)ccc21 | 7 | nt | 3 | 3 | nt | nt | nt
Cc1cc(C)nc(SCc2ccc(C(=O)N/N=C3\CCCC(=O)C3)cc2)n1 | 43* | -41 | 14 | 8 | -7 | 3 | -9
Cc1cc(C(=O)OCC(=O)NC(C)C)c2ccccc2n1 | -14 | -9 | 5 | 6 | 8 | nt | nt
CCCN(CCC)CCNC(=O)C1CCN(S(=O)(=O)c2cccc3nsnc23)CC1 | 3 | nt | 5 | 6 | nt | nt | nt
Oc1cc(O)c2c(c1)O[C@H](c1ccc(O)c(O)c1)[C@@H](O)C2 | 9 | -50 | 12 | 11 | 15 | nt | nt
O=C1C2CC=C(Cl)CC2C(=O)N1CCc1ccccc1 (centres undefined) | 43* | -7 | 41* | 33* | 37 | 0 | 21
CCN(CC)CCNC(C(=O)Nc1cc(C(F)(F)F)ccc1Cl)c1ccccc1 (centres undefined) | 35* | -51 | -21 | -6 | 23 | -3 | 0
CCC(=O)N(C1=C(NC)C(=O)c2ccccc2C1=O)C(C)C | 0 | -42 | 7 | 2 | 1 | 0 | nt
CCCCC1=CC2=C(c3ccco3)C(=O)C(C)(OC(=O)c3ccc(OC)cc3)C(=O)C2=CN1C1CC1 (centres undefined) | 32* | -144 | 40* | 41* | 2 | nt | 12
